# Laboratory results taken from PubChem BioAssay (NCATS).
# Inconclusive results are not listed. A call without a number means that no potency is given here. Calls of active or inactive are those of the source. Unless noted, calls follow the shape of the dose curve; as a rule, active = well fitted curve in the direction sought with a large enough effect; inconclusive = small, poorly fitted or top-dose-only effect, or another doubt; inactive = no such curve, though single readings can be large; an effect the other way counts as inactive or inconclusive.
# How the values were obtained:
# [1] = qHTS assay for small molecule activators of the p53 signaling pathway (AID 651743; active = well fitted activation curve with a large enough effect in the signal ratio, not every such curve was filed as active; the % refers to the signal ratio); conditions: HCT-116 p53RE-bla, beta-lactamase FRET ratio, 16 h; activation: stronger effect = higher value
# Method in brief: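 p53RE-bla HCT-116 cells with a stably integrated beta-lactamase reporter under p53 response elements were plated, rested 5 hours at 37 C/5% CO2, then exposed to compounds in DMSO for 16 hours at 37 C. LiveBLAzer B/G FRET substrate was read after 2 hours at room temperature.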
# [2] = qHTS assay for small molecule activators of the nuclear factor-kappa B (NF-kB) signaling pathway (AID 651749; active = well fitted activation curve with a large enough effect in the signal ratio; the % refers to the signal ratio); conditions: NF-kB-bla ME-180 cells, beta-lactamase FRET ratio, 16 h; stronger effect = higher value
# Method in brief: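 ME-180 cells stably carrying a beta-lactamase reporter under an NF-kB response element were exposed to compound or DMSO vehicle for 16 hr at 37C, 5% CO2. Pathway activation was read by FRET, since reporter expression disrupts FRET.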
# [3] = qHTS assay for small molecule disruptors of the mitochondrial membrane potential - 1 hr assay (AID 651754; calls by dose curve; also: nearly all actives have a fitted effect of over 35% in size)
# Method in brief: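 Steps: seed HepG2 cells and let attach overnight; pin-transfer compound or vehicle; incubate 1 hr at 37C; add Mito-MPS dye for 30 min; read two-channel fluorescence for monomer and aggregate forms.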
# [4] = qHTS assay for small molecule disruptors of the mitochondrial membrane potential - 5 hr assay (AID 651755; calls by dose curve; also: nearly all actives have a fitted effect of over 40% in size)
# Method in brief: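 HepG2 cells, attached overnight at 37C, were exposed to compound or DMSO for 5 hr at 37C, 5% CO2. Mito-MPS dye was then added for 30 min, and fluorescence read at 490/535 nm (monomers) and 540/590 nm (aggregates).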
# [5] = target: Tumor necrosis factor (Homo sapiens) (UniProt P01375); assay: qHTS assay to identify small molecules that stimulate Tumor Necrosis Factor-alpha (TNF-alpha) secretion (AID 651757; active = well fitted curve in the direction sought with a large enough effect in the signal ratio; the % refers to the signal ratio; also: potency is read from the fitted curve at half-maximal effect)
# Method in brief: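 Secreted TNF-alpha from compound-treated THP-1 cells (17 hrs, 37 C) was quantified with a homogeneous time-resolved fluorescence antibody assay.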
# [6] = qHTS assay for environmental chemicals that activate the Aryl hydrocarbon Receptor (AhR) signaling pathway (AID 651777); conditions: 1A2-DRE human hepatoma cells, luciferase, 24 h; activation: stronger effect = higher value; also: nearly all actives have a fitted effect of over 15% in size
# Method in brief: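 Following a 24 hr incubation with test chemicals at 37 C and 5% CO2, 1A2-DRE human hepatoma cells received One-Glo reagent; after 30 min at room temperature, luciferase output reflected CYP1A2 induction via AhR.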
# [7] = target: Peroxisome proliferator-activated receptor alpha (Homo sapiens) (UniProt Q07869); assay: qHTS assay for small molecule agonists of the peroxisome proliferator-activated receptor alpha (PPARalpha) signaling pathway (AID 651778); conditions: PathHunter PPARalpha complementation, chemiluminescence, 6 h; stronger effect = higher value
# Method in brief: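 Cells plated at 2,000/well and held overnight at 37 C, 5% CO2, then compound added by pin tool for 6 hr; after PathHunter detection reagent and 60 min at room temperature, chemiluminescence from enzyme complementation was read.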
# [8] = qHTS assay for small molecule agonists of the antioxidant response element (ARE) signaling pathway measured by Nrf2-dependant transcriptional activity (AID 720636; active = well fitted curve in the direction sought with a large enough effect in the repeat runs; an effect the other way counts as inactive or inconclusive;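 also: HepG2 cells with an ARE-driven luciferase reporter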)
# Method in brief: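 ONE-Glo luminescence, read 30 min after reagent addition at room temperature, reflected ARE reporter activity in HepG2 cells that had been incubated with compound for 16 hr at 37 C in 1% dialyzed FBS.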
# [9] = qHTS assay for small molecule antagonists of the retinoid-related orphan receptor gamma (ROR-gamma) signaling pathway - cell viability counter screen (AID 720652; active = well fitted curve in the direction sought with a large enough effect in the repeat runs; an effect the other way counts as inactive or inconclusive;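 also: CHO reporter cells with doxycycline-induced ROR-gamma expression; compound exposure lasted 16 hr before ATP read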)
# Method in brief: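 Cytotoxicity is quantified via intracellular ATP (CellTiter-Glo luminescence) in doxycycline-induced CHO ROR response element-luciferase reporter cells treated with compound for 16 hr at 37 C, 5% CO2.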
# [10] = qHTS assay for small molecule agonists of the antioxidant response element (ARE) signaling pathway measured by Nrf2-dependant transcriptional activity - cell viability counter screen (AID 720653; active = well fitted curve in the direction sought with a large enough effect in the repeat runs; an effect the other way counts as inactive or inconclusive); conditions: ARE-bla HepG2 viability, CellTiter-Glo ATP luminescence, 16 h; stronger effect = lower value
# Method in brief: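 ARE-bla HepG2 cells (2,000/well) rested 5 hrs at 37C/5% CO2, then exposed to compounds in DMSO for 16 hrs. Viability was read in the same wells as intracellular ATP by luminescence, 30 min at room temperature after reagent addition.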
# [11] = qHTS assay for cell viability of HEK293 cells (AID 743288); conditions: ATP luminescence (CellTiter-Glo), 18 h, stronger effect = lower value; also: nearly all actives have a fitted effect of over 50% in size
# Method in brief: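 HEK293 parental, 2,000 cells/well; ≥5 h pre-incubation 37 C; pintool compound addition; 18 h, 37 C; CellTiter-Glo 30 min RT; luminescence read.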
# [12] = qHTS assay for cell viability of the p53RE-bla HCT-116 cell line (AID 743292); also: nearly all actives have a fitted effect of over 55% in size
# Method in brief: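 After plating at 4,000 cells per well and a 5 h rest at 37 C, HCT-116 cells carrying p53RE-bla received test chemicals in DMSO. Sixteen hours later at 37 C, CellTiter-Glo was added and luminescence recorded following 30 min at room temperature.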
# [13] = qHTS to identify inhibitors of the type 1 interferon - major histocompatibility complex class I in skeletal muscle: primary screen against the NCATS Mechanism Interrogation Plate v5.0 (MIPE) Libary (AID 1347411); also: nearly all actives have a fitted effect of over 65% in size
# Method in brief: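 Cells were genome-edited human myoblasts carrying a HiBit tag on endogenous HLA-B. They were treated with IFN-beta (4.0 ng/ml) and titrated compounds (top 46 uM) for 24 hrs before lytic HiBiT detection.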
# [14] = Primary qHTS for inhibitors of nuclear receptor binding SET domain protein 2 (NSD2) in an isogenic RCH-ACV NSD2 p.E1099K mutant (9B) (AID 1645876); also: nearly all actives have a fitted effect of over 70% in size
# [15] = Primary qHTS for inhibitors of nuclear receptor binding SET domain protein 2 (NSD2) in an RCH-ACV wild type WT cells (2C) (AID 1645877); also: nearly all actives have a fitted effect of over 70% in size
# [16] = target: Glutathione peroxidase 1 (Homo sapiens) (UniProt P07203); assay: Primary qHTS Assay for Inhibitors of Recombinant Selenoprotein Glutathione Peroxidase 1 (GPX1) (AID 1845191); also: nearly all actives have a fitted effect of over 65% in size
# Method in brief: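 Recombinant GPX1 (10 nM final) was preincubated with compound for 30 min at room temperature, then reacted with 1 mM GSH, 0.5 mM CHP, 0.5 mM NADPH and 100 nM glutathione reductase; NADPH fluorescence (340/450 nm) was read at 0 and 15 min.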
# [17] = target: Phospholipid hydroperoxide glutathione peroxidase GPX4 (Homo sapiens) (UniProt P36969); assay: Primary qHTS Assay for Inhibitors of Recombinant Selenoprotein Glutathione Peroxidase 4 (GPX4) (AID 1845192); conditions: outcome: dose series up to 50 µM unless noted; also: nearly all actives have a fitted effect of over 65% in size
# Method in brief: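 GR-coupled readout: 100 nM GR, 1 mM GSH, 0.5 mM NADPH; NADPH fluorescence (ex 340/em 450 nm) read at t=0 and after 15 min RT. GPX4 200 nM, preincubated 30 min with compound; substrate 0.5 mM CHP.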
# [18] = qHTS drug screen for cell cycle checkpoint inhibitors in PARPi-resistant BRCA-mutant ovarian cancer cell lines. (AID 1963452; calls by dose curve); conditions: PEO1/OlaR viability, CellTiter-Glo luminescence, 96 h, stronger effect = lower value
# Method in brief: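 PEO1, PEO4 and PEO1/OlaR ovarian cancer cells, 600 per well, exposed 96 h at 37C to a dilution series. Viability read by CellTiter-Glo luminescence, normalized to DMSO and empty wells; activity summarized as Z-AUC.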
# [19] = qHTS profiling for inhibitors of Plasmodium falciparum proliferation (AID 504749); also: nearly all actives have a fitted effect of over 60% in size; conditions: P. falciparum in erythrocytes, SYBR Green DNA, 72 h; at 28.7 µM (top of the series); parasite line A
# Method in brief: (§1)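 P. falciparum-infected erythrocytes (0.3% parasitemia, 2.5% hematocrit final) were exposed to compounds for 72 h at 37 C in 5% CO2, then lysed with SYBR Green buffer overnight at room temperature; parasite DNA fluorescence was normalized to artemisinin and DMSO controls.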
# 7G8 = assay: as above; conditions: P. falciparum in erythrocytes, SYBR Green DNA, 72 h; series mostly up to 28.7 µM
# Method in brief: as §1
# AA1029 = assay: as above; conditions: P. falciparum in erythrocytes, SYBR Green DNA, 72 h; series mostly up to 28.7 µM
# Method in brief: as §1
# AS120 = assay: as above; conditions: P. falciparum in erythrocytes, SYBR Green DNA, 72 h; series mostly up to 28.7 µM
# Method in brief: as §1
# ATS189 = assay: as above; conditions: P. falciparum in erythrocytes, SYBR Green DNA, 72 h; series mostly up to 28.7 µM
# Method in brief: as §1
# ATS95 = assay: as above; conditions: P. falciparum in erythrocytes, SYBR Green DNA, 72 h; series mostly up to 28.7 µM
# Method in brief: as §1
# C2A = assay: as above; conditions: P. falciparum in erythrocytes, SYBR Green DNA, 72 h; series mostly up to 28.7 µM
# Method in brief: as §1
# CP185 = assay: as above; conditions: P. falciparum in erythrocytes, SYBR Green DNA, 72 h; series mostly up to 28.7 µM
# Method in brief: as §1
# CP191 = assay: as above; conditions: P. falciparum in erythrocytes, SYBR Green DNA, 72 h; series mostly up to 28.7 µM
# Method in brief: as §1
# CP192 = assay: as above; conditions: P. falciparum in erythrocytes, SYBR Green DNA, 72 h; series mostly up to 28.7 µM
# Method in brief: as §1
# CP194 = assay: as above; conditions: P. falciparum in erythrocytes, SYBR Green DNA, 72 h; series mostly up to 28.7 µM
# Method in brief: as §1
# CP201 = assay: as above; conditions: P. falciparum in erythrocytes, SYBR Green DNA, 72 h; series mostly up to 28.7 µM
# Method in brief: as §1
# CP203 = assay: as above; conditions: P. falciparum in erythrocytes, SYBR Green DNA, 72 h; series mostly up to 28.7 µM
# Method in brief: as §1
# CP211 = assay: as above; conditions: P. falciparum in erythrocytes, SYBR Green DNA, 72 h; series mostly up to 28.7 µM
# Method in brief: as §1
# CP217 = assay: as above; conditions: P. falciparum in erythrocytes, SYBR Green DNA, 72 h; series mostly up to 28.7 µM
# Method in brief: as §1
# CP237 = assay: as above; conditions: P. falciparum in erythrocytes, SYBR Green DNA, 72 h; series mostly up to 28.7 µM
# Method in brief: as §1
# CP238 = assay: as above; conditions: P. falciparum in erythrocytes, SYBR Green DNA, 72 h; series mostly up to 28.7 µM
# Method in brief: as §1
# CP247 = assay: as above; conditions: P. falciparum in erythrocytes, SYBR Green DNA, 72 h; series mostly up to 28.7 µM
# Method in brief: as §1
# CP250 = assay: as above; conditions: P. falciparum in erythrocytes, SYBR Green DNA, 72 h; series mostly up to 28.7 µM
# Method in brief: as §1
# Chain of Peroxisome proliferator-activated receptor alpha (Homo sapiens) (Q07869 whole entry, looked up): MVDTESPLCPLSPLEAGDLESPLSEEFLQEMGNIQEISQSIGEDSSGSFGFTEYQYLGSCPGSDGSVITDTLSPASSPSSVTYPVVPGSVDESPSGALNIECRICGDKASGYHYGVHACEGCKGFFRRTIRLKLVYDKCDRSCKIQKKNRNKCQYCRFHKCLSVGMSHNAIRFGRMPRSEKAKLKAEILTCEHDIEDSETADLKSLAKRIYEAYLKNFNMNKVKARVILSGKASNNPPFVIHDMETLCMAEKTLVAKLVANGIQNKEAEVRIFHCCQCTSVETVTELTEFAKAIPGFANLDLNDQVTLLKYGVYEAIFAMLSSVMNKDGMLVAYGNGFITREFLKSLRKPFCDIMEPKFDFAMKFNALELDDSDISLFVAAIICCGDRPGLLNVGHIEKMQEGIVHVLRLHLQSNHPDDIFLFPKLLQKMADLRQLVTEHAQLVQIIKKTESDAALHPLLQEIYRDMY
# Chain of Glutathione peroxidase 1 (Homo sapiens) (P07203 whole entry, looked up): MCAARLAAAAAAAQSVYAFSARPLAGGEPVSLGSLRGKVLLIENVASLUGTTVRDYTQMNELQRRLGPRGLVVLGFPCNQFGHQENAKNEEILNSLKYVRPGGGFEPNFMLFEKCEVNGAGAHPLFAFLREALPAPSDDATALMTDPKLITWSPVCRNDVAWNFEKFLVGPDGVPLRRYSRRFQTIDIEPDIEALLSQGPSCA
# Chain of Phospholipid hydroperoxide glutathione peroxidase GPX4 (Homo sapiens) (P36969 whole entry, looked up): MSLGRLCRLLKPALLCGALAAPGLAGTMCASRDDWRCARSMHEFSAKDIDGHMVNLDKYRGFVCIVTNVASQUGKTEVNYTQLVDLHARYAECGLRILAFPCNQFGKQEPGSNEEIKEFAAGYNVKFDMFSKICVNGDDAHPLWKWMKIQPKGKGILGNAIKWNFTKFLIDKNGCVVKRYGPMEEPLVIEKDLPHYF
# Chain of Tumor necrosis factor (Homo sapiens) (P01375 whole entry, looked up): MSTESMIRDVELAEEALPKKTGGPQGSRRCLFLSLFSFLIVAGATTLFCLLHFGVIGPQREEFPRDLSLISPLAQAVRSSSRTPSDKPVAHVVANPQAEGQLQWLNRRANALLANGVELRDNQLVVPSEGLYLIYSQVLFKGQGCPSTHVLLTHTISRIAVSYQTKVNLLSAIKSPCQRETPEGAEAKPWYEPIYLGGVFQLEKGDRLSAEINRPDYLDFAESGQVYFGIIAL
smiles,measurement,setting,value
C[C@@H]1[C@H](O)[C@@H](C)/C=C/C=C/C=C/C=C/C=C/C=C/C=C/[C@H](O[C@@H]2O[C@H](C)[C@@H](O)[C@H](N)[C@@H]2O)C[C@@H]2O[C@](O)(C[C@@H](O)C[C@@H](O)[C@H](O)CC[C@@H](O)C[C@@H](O)CC(=O)O[C@H]1C)C[C@H](O)[C@H]2C(=O)O,activation,[1],0.804% (inactive)
same,activation,[2],-0.187% (inactive)
same,Potency,[3],inactive
same,Potency,[4],inactive
same,Potency,[5],42.2 µM (active)
same,activation,[6],0.282% (inactive)
same,max response,[7],6.84% (inactive)
same,outcome,[8],inactive
same,outcome,[9],inactive
same,max response,[10],-15.2% (inactive)
same,max response,[11],-1.04% (inactive)
same,Potency,[12],inactive
same,Potency,[13],inactive
same,Potency,[14],inactive
same,Potency,[15],inactive
same,Potency,[16],inactive
same,Potency,[17],inactive
same,Z-AUC,[18],1.47 (inactive)
same,Z-AUC,[18]; measured here: PEO1 parental Z-AUC,1.65
same,Z-AUC,[18]; measured here: PEO4 Z-AUC,1.61
same,"activity, negative = inhibition",[19],-1.42% (inactive)
same,Potency,7G8,inactive
same,Potency,AA1029,inactive
same,Potency,AS120,inactive
same,Potency,ATS189,inactive
same,Potency,ATS95,inactive
same,Potency,C2A,inactive
same,Potency,CP185,inactive
same,Potency,CP191,inactive
same,Potency,CP192,inactive
same,Potency,CP194,inactive
same,Potency,CP201,inactive
same,Potency,CP203,inactive
same,Potency,CP211,inactive
same,Potency,CP217,inactive
same,Potency,CP237,inactive
same,Potency,CP238,inactive
same,Potency,CP247,inactive
same,Potency,CP250,inactive
